A short description of test [1]: NCI Yeast Anticancer Drug Screen. Data for the rad50 strain (AID 155).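 Also: 0% = growth of vehicle-only cultures of the same strain.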 To be noted: S. cerevisiae rad50 strain growth inhibition, active compounds read high. In short, it runs like this: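 Cells are treated with compound, grown, and their growth is then scored against vehicle-only cultures of the same repair-deficient yeast strain.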
Test [2] can be described thus: NCI Yeast Anticancer Drug Screen. Data for the mec2-1 strain (AID 157). The settings on record: S. cerevisiae mec2-1 strain, active compounds read high. In short, it runs like this:
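mec2-1 yeast strain, carrying an alteration in DNA damage repair or cell cycle control, was exposed to compounds; growth inhibition was measured relative to vehicle-treated controls.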

Test [3] in a line: NCI Yeast Anticancer Drug Screen. Data for the sgs1 mgt1 strain (AID 161).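 Also: 0% = growth of cultures given vehicle only.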 The settings on record: S. cerevisiae sgs1 mgt1 strain, active compounds read high. In short, it runs like this: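 Growth of a repair-deficient yeast mutant was monitored after compound treatment and expressed as inhibition relative to vehicle-treated cultures.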
Test [4] is described as follows: NCI Yeast Anticancer Drug Screen. Data for the cln2 rad14 strain (AID 165).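 Also: 0% = growth equal to vehicle treated cultures.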 To be noted: S. cerevisiae cln2 rad14 strain, active compounds read high. In short, it runs like this:
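Yeast carrying cln2 and rad14 alterations (cell cycle control and DNA damage repair) were exposed to compounds. Growth inhibition was measured against vehicle-treated controls.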

Test [5] is described as follows: NCI Yeast Anticancer Drug Screen. Data for the bub3 strain (AID 167). The settings on record: S. cerevisiae bub3 mutant strain, active compounds read high. In short, it runs like this:
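Part of a panel of yeast mutants defective in DNA damage repair or cell cycle regulation. Each strain is grown with compound, and inhibition is calculated relative to solvent-treated cultures.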

Test [6] is described as follows: NCI Yeast Anticancer Drug Screen. Data for the mlh1 rad18 strain (AID 175). The settings on record: S. cerevisiae mlh1 rad18 strain growth inhibition, active compounds read high. In short, it runs like this: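 Growth inhibition of the yeast strain was measured after compound exposure and expressed relative to vehicle-treated controls. The strain carries defined defects in DNA damage repair.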

Setting [7] is: at 5.0 µM (retest, dose inferred, filed as 0.5).
Where [8] appears, read: at 50.0 µM (retest, dose inferred, filed as 5.0).

These results are taken from PubChem BioAssay (NCI).

Molecules are shown by their SMILES. About 79,000 compounds went through this panel and 15% of them were active in at least one assay; those are over-represented in the sample as a whole. Unmarked numbers belong to inactive results. Calls of active or inactive are those of the source. Rule as the data show it: active = growth inhibition above about 70%; inactive = the rest.

As to `C[N+]12CC3C4CC(C3C1)C2C4` (configuration not stated), the growth inhibition in test [1] (setting [7]) was -19%; in test [1] (setting [8]) it was -27%; in test [1] (at 50.0 µM), 4.05%; in test [2] (setting [7]) it was -15%; in test [2] (setting [8]), -13%; in test [2] (at 50.0 µM), -2.9%. The growth inhibition in test [3] (setting [7]) is -3%; in test [3] (setting [8]), 4%; in test [3] (at 50.0 µM) it was 12.6%; in test [4] (setting [7]) it was 29%; in test [4] (setting [8]) it was 13%; in test [4] (at 50.0 µM), 1.3%. In addition, the growth inhibition in test [5] (setting [7]) was -6%; in test [5] (setting [8]), -12%; in test [5] (at 50.0 µM), 13.6%; in test [6] (setting [7]), -23%; in test [6] (setting [8]) it was -15%; in test [6] (at 50.0 µM), 7.95%.
As to `Cc1ccsc1/C=N/Nc1ccc2ccccc2n1`, the growth inhibition in test [1] (setting [7]) is 30%; in test [1] (setting [8]), 72% (active); in test [1] (at 50.0 µM), 78% (active); in test [2] (setting [7]) it was 20%; in test [2] (setting [8]) it was 74% (active); in test [2] (at 50.0 µM), 59.5%. The growth inhibition was 44% in test [3] (setting [7]); 97% (active) in test [3] (setting [8]); 86.8% (active) in test [3] (at 50.0 µM); 47% in test [4] (setting [7]); 91% (active) in test [4] (setting [8]); 50.6% in test [4] (at 50.0 µM). The growth inhibition in test [5] (setting [7]) was 42%; in test [5] (setting [8]), 95% (active); in test [5] (at 50.0 µM) it was 79% (active); in test [6] (setting [7]), 25%; in test [6] (setting [8]), 84% (active); in test [6] (at 50.0 µM) it was 23.4%.
In the case of `Clc1ccc(-c2cc(-c3cc(-c4ccc(Cl)c(Cl)c4)n[nH]3)[nH]n2)cc1Cl`, the growth inhibition is -2% in test [1] (setting [7]); 68% in test [1] (setting [8]); 91% (active) in test [1] (at 50.0 µM); 6% in test [2] (setting [7]); 43% in test [2] (setting [8]); 22.8% in test [2] (at 50.0 µM). Moreover, the growth inhibition in test [3] (setting [7]) is 0%; in test [3] (setting [8]) it was 67%; in test [3] (at 50.0 µM), 65%; in test [4] (setting [7]), 3%; in test [4] (setting [8]) it was 60%; in test [4] (at 50.0 µM), 29.7%. Also, the growth inhibition is -14% in test [5] (setting [7]); 89% (active) in test [5] (setting [8]); 22.8% in test [5] (at 50.0 µM); 19% in test [6] (setting [7]); 89% (active) in test [6] (setting [8]); 65% in test [6] (at 50.0 µM).
Regarding `Cc1nc2c(=O)[nH]c3ccc(Cl)cc3c2o1`, the growth inhibition is 3% in test [1] (setting [7]); 60% in test [1] (setting [8]); 42.5% in test [1] (at 50.0 µM); 3% in test [2] (setting [7]); 59% in test [2] (setting [8]); 38.1% in test [2] (at 50.0 µM). Further, the growth inhibition is 9% in test [3] (setting [7]); 90% (active) in test [3] (setting [8]); 40.7% in test [3] (at 50.0 µM); 7% in test [4] (setting [7]); 12% in test [4] (setting [8]); 77.3% (active) in test [4] (at 50.0 µM). Moreover, the growth inhibition is 6% in test [5] (setting [7]); 75% (active) in test [5] (setting [8]); 60.2% in test [5] (at 50.0 µM); 8% in test [6] (setting [7]); 89% (active) in test [6] (setting [8]); 46.2% in test [6] (at 50.0 µM).
In the case of `CCOc1ccc2c(c1)nc1ccccc1[n+]2CC`, the growth inhibition in test [1] (setting [7]) is 2%; in test [1] (setting [8]) it was 22%; in test [1] (at 50.0 µM), 20.3%; in test [2] (setting [7]), 7%; in test [2] (setting [8]), 33%; in test [2] (at 50.0 µM), 48.6%. The growth inhibition in test [3] (setting [7]) is 2%; in test [3] (setting [8]), 27%; in test [3] (at 50.0 µM) it was 41.4%; in test [4] (setting [7]) it was 2%; in test [4] (setting [8]) it was 9%; in test [4] (at 50.0 µM) it was 56.4%. For the same compound, the growth inhibition in test [5] (setting [7]) is 6%; in test [5] (setting [8]), 36%; in test [5] (at 50.0 µM) it was 24.3%; in test [6] (setting [7]), -4%; in test [6] (setting [8]) it was 20%; in test [6] (at 50.0 µM), 44.2%.
`Oc1c(Br)c(Br)c(O)c(Br)c1Br`: the growth inhibition in test [1] (setting [7]) is 12%; in test [1] (setting [8]) it was 50%; in test [1] (at 50.0 µM), 98.9% (active); in test [2] (setting [7]), 7%; in test [2] (setting [8]), 33%; in test [2] (at 50.0 µM), 99.2% (active). In addition, the growth inhibition in test [3] (setting [7]) was 7%; in test [3] (setting [8]), 58%; in test [3] (at 50.0 µM), 94.5% (active); in test [4] (setting [7]) it was 5%; in test [4] (setting [8]), 13%; in test [4] (at 50.0 µM), 37.5%. Moreover, the growth inhibition in test [5] (setting [7]) was 8%; in test [5] (setting [8]), 42%; in test [5] (at 50.0 µM) it was 97.8% (active); in test [6] (setting [7]) it was 10%; in test [6] (setting [8]), 35%; in test [6] (at 50.0 µM), 98% (active).
For the compound `CC(C)(C)C1=NC(=S)SC2=NC(=O)C3(NN21)c1ccccc1-c1ccccc13`, the growth inhibition in test [1] (setting [7]) is 6%; in test [1] (setting [8]) it was 86% (active); in test [1] (at 50.0 µM), 90.9% (active); in test [2] (setting [7]) it was -6%; in test [2] (setting [8]) it was 53%; in test [2] (at 50.0 µM), 74.3% (active). Moreover, the growth inhibition in test [3] (setting [7]) was 5%; in test [3] (setting [8]), 78% (active); in test [3] (at 50.0 µM), 86.6% (active); in test [4] (setting [7]), -10%; in test [4] (setting [8]), 45%; in test [4] (at 50.0 µM), 63%. Further, the growth inhibition is -11% in test [5] (setting [7]); 72% (active) in test [5] (setting [8]); 91% (active) in test [5] (at 50.0 µM); 6% in test [6] (setting [7]); 77% (active) in test [6] (setting [8]); 94.9% (active) in test [6] (at 50.0 µM).
For the compound `Cc1cc(Cl)c2c(c1)C(=N/O)/C(=C\c1ccco1)O2`, the growth inhibition is 100% (active) in test [1] (setting [7]); 99% (active) in test [1] (setting [8]); 88% (active) in test [1] (at 50.0 µM); 100% (active) in test [2] (setting [7]); 99% (active) in test [2] (setting [8]); 90.3% (active) in test [2] (at 50.0 µM). Further, the growth inhibition was 96% (active) in test [3] (setting [7]); 99% (active) in test [3] (setting [8]); 83.5% (active) in test [3] (at 50.0 µM); 77% (active) in test [4] (setting [7]); 99% (active) in test [4] (setting [8]); 88% (active) in test [4] (at 50.0 µM). Also, the growth inhibition in test [5] (setting [7]) was 100% (active); in test [5] (setting [8]), 99% (active); in test [5] (at 50.0 µM) it was 89% (active); in test [6] (setting [7]) it was 99% (active); in test [6] (setting [8]), 99% (active); in test [6] (at 50.0 µM) it was 85.2% (active).
As to `NC(CCCNc1nc(O)cc(=O)[nH]1)C(=O)O` (configuration not stated), the growth inhibition in test [1] (setting [7]) was -166%; in test [1] (setting [8]) it was -176%; in test [1] (at 50.0 µM), 18.2%; in test [2] (setting [7]), -51%; in test [2] (setting [8]), -54%; in test [2] (at 50.0 µM), 13.4%. Moreover, the growth inhibition is -66% in test [3] (setting [7]); -68% in test [3] (setting [8]); 7.3% in test [3] (at 50.0 µM); -63% in test [4] (setting [7]); -80% in test [4] (setting [8]); 66% in test [4] (at 50.0 µM). The growth inhibition in test [5] (setting [7]) is -68%; in test [5] (setting [8]), -73%; in test [5] (at 50.0 µM), 0.7%; in test [6] (setting [7]), -127%; in test [6] (setting [8]), -125%; in test [6] (at 50.0 µM), -5%.
